High-throughput results as filed in PubChem BioAssay.
In the library only some 7.5% were active in any assay of this set; here they are far more common.
Rab9 promoter act: activates the Rab9 promoter. Huh7 Rab9 promoter-luciferase reporter, luminescence, 24 h. Potency, µM (titrated, usually from 9.22 µM), hits mostly activators. hit rate 2.8% among 320,000; note: nearly all actives have a fitted effect of over 60% in size
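Steps: seed 1500 Huh7 Rab9-luc cells per well, rest 2 h at 37 °C; add compound in DMSO; incubate 24 h; add luciferase reagent, 10 min ambient; read luminescence.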
SMN2 splice up: increases expression of the SMN2 splice variant; HEK293 SMN2-luciferase splicing reporter, luminescence, 30-36 h; Potency, µM (titrated, usually from 46.1 µM), most hits filed as activators; hit rate 2.8% among 210,000; AID 1458; note: nearly all actives have a fitted effect of over 55% in size
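HEK293 cells carry an SMN2 […]–luciferase reporter in which exon 7 inclusion puts luciferase in frame. Cells were plated 10-12 h before compound addition, then incubated 30-36 h at 37C. ONE-Glo luminescence was read; sodium butyrate at 4.5 mM final served as control.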
NPC1 prom act: activates the NPC1 promoter; hit rate 2.4% among 320,000; Potency, µM (highest dose often 9.22 µM), usual class: activators; Huh7 NPC1 promoter luciferase reporter, 24 h; AID 485313; note: nearly all actives have a fitted effect of over 60% in size
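Luciferase expression driven by the NPC1 promoter was measured in stably transfected Huh7 cells after a 24 h compound incubation, using a luciferase reagent and a luminescence read.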
Luc counter: blocks Kinase-Glo luciferase, a counter-screen artifact; Potency, µM (series often up to 38.3 µM), most hits filed as inhibitors; Kinase-Glo luciferase, ATP luminescence, 8 min; hit rate 0.28% among 200,000; AID 1379; Q27757; note: nearly all actives have a fitted effect of over 60% in size
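Light output from Kinase-Glo luciferase with luciferin and 10 uM ATP in 50 mM imidazole pH 7.2, KCl, MgCl2, Tween 20, BSA; compound pin-delivered, 8-min ambient incubation, then luminescence read.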
ELG1 genotoxic: inducers of genotoxicity in HEK293T ELG1-luciferase cells. HEK293T ELG1-luciferase reporter, luminescence, 16 h. Potency, µM (highest dose often 46 µM), hits mostly activators. hit rate 1.3% among 330,000; note: nearly all actives have a fitted effect of over 60% in size
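Luminescence read-out: rising ELG1-luciferase signal, reflecting elevated ELG1 protein under genetic stress, flags genotoxic compounds. Cells were treated for 16 hr at 37 °C before ONE-Glo detection.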
FLuc modulator: inhibits or activates purified firefly luciferase, miR-21 counter-screen; hit rate 6.9% among 360,000; P08659; Potency, µM (highest dose often 57.5 µM), actives largely listed as inhibitors; purified FLuc, Km substrates, luminescence inhibition; note: nearly all actives have a fitted effect of over 55% in size
Target sequence (P08659 whole entry, looked up): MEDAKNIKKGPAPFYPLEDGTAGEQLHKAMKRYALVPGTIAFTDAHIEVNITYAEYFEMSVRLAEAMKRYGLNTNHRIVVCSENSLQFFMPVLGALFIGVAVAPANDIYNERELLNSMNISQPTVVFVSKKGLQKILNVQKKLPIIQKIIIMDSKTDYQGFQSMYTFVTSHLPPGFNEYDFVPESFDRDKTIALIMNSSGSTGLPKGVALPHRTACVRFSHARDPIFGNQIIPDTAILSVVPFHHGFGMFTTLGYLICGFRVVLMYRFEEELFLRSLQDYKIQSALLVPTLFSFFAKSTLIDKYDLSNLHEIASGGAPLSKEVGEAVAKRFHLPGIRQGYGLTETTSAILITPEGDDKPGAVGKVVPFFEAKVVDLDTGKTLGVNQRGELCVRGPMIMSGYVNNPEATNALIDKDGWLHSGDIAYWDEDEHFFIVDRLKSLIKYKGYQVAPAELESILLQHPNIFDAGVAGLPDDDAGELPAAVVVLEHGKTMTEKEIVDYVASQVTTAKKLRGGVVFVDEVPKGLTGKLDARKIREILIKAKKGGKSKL
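Purified P. pyralis luciferase (10nM final) with 10uM D-luciferin and 10uM ATP (Km levels) in 50mM Tris acetate pH 7.5, 10mM Mg acetate, 0.01% Tween-20, 0.05% BSA; qHTS 6-point titration, ~60 µM downward; luminescence read.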
Large screens that a line does not name were inactive. Calls come from the whole dose curve; as a rule, active = well fitted curve in the direction sought with a large enough effect; inconclusive = small, poorly fitted or top-dose-only effect, or another doubt; inactive = no such curve, though single readings can be large; an effect the other way counts as inactive or inconclusive.

COc1ccccc1-c1nnc(NC(=O)c2ccc3c(c2)OCO3)s1	SMN2 splice up inconclusive
CCOC(=O)c1[nH]c(C)c(C(=O)Nc2ccccc2C)c1C	ELG1 genotoxic inconclusive
COc1cc(SC)ccc1C(=O)Nc1cc(C)c(OCC(=O)N2CCOCC2)c(C)c1	FLuc modulator 6µM (no result: SMN2 splice up, Luc counter)
O=C(c1ccc(-c2ccc([N+](=O)[O-])cc2)o1)N1CCCC(C(F)(F)F)C1 (stereo not given)	none (no result: SMN2 splice up, Luc counter)
Cc1c(C(=O)NCCN2C(=O)S/C(=C\c3cccnc3)C2=O)cccc1[N+](=O)[O-]	none (no result: SMN2 splice up, Luc counter)
O=C(Nc1cccc(Cn2cccn2)c1)c1cc2c(s1)CCCC2	Rab9 promoter act 0.355µM, SMN2 splice up inconclusive, NPC1 prom act 0.112µM, ELG1 genotoxic inconclusive, FLuc modulator inconclusive
CC(=O)Cc1nsc(NC(=O)c2cc(-c3ccccc3Cl)oc2C)n1	FLuc modulator inconclusive
Cc1nn2cc(-c3ncc(C(F)(F)F)cc3Cl)cnc2c1Br	Rab9 promoter act 0.32µM, NPC1 prom act 0.4µM, Luc counter inconclusive, ELG1 genotoxic inconclusive, FLuc modulator 1.5µM (no result: SMN2 splice up)
CCCN1C(=O)C(=O)N(CC(=O)c2cc(C)n(C3CC3)c2C)C1=O	Rab9 promoter act 1.4µM, NPC1 prom act 2.8µM, ELG1 genotoxic inconclusive, FLuc modulator inconclusive (no result: SMN2 splice up, Luc counter)
Oc1ccc(COCc2ccccc2)c2cccnc12	ELG1 genotoxic 8.2µM, FLuc modulator 19µM
CCSc1ncc(/C=N/Nc2ccccc2)n1C	Rab9 promoter act inconclusive, SMN2 splice up 14µM, NPC1 prom act inconclusive, FLuc modulator 19µM
O=C(OCc1ccc(COC(=O)c2cccnc2Cl)cc1)c1cccnc1Cl	FLuc modulator inconclusive
CCCNC(=O)c1ccc(-c2nc(CS(=O)(=O)c3ccc(C)cc3)c(C)o2)cc1	none (no result: Rab9 promoter act, SMN2 splice up, NPC1 prom act, Luc counter, ELG1 genotoxic)
O=C(CN1C(=O)c2ccccc2S1(=O)=O)Nc1cc(S(=O)(=O)N2CCCCC2)ccc1Cl	none (no result: SMN2 splice up, Luc counter)
CCc1ccc(NC(=O)CSc2nc3c(c(=O)[nH]2)CN(Cc2ccc(C)cc2)CC3)cc1	none (no result: Rab9 promoter act, SMN2 splice up, NPC1 prom act, Luc counter, ELG1 genotoxic)
CCOc1ccc(/C=C2/SC(=S)N(CCC(=O)Nc3ccc(C(=O)O)cc3)C2=O)cc1	ELG1 genotoxic inconclusive, FLuc modulator 1.2µM (no result: SMN2 splice up, Luc counter)
O=C(N/N=C/c1ccc(N2CCOCC2)cc1)c1ccccc1NS(=O)(=O)c1cccs1	FLuc modulator inconclusive
CC(C)(C)c1ccc(C(=O)Nc2cccc3c(=O)[nH][nH]c(=O)c23)cc1	Rab9 promoter act inconclusive, ELG1 genotoxic inconclusive, FLuc modulator 0.85µM
Clc1c(-c2ccccc2)nc2ccccn12	Rab9 promoter act 2.5µM, NPC1 prom act 4µM, ELG1 genotoxic inconclusive, FLuc modulator 12µM (no result: SMN2 splice up, Luc counter)
O=C(CSc1nnc(SCc2ccccc2)s1)N/N=C/c1ccc(C(=O)O)cc1	FLuc modulator 2.39µM (no result: SMN2 splice up, Luc counter)
CN(C)S(=O)(=O)n1cc(/C=C(\NC(=O)c2ccccc2Cl)C(=O)N2CCCC2)c2ccccc21	none (no result: SMN2 splice up, Luc counter)
O=c1c(Br)c(N2CCCC2)cnn1-c1ccccc1	Rab9 promoter act 2µM, SMN2 splice up 11µM, NPC1 prom act 4µM, ELG1 genotoxic inconclusive, FLuc modulator 21µM
O=C(NCCCN1CCOCC1)c1sc2cc([N+](=O)[O-])ccc2c1Cl	FLuc modulator inconclusive
CCN(CC)c1ccc(C(=S)NC2CCCCC2)cc1	SMN2 splice up inconclusive, ELG1 genotoxic inconclusive, FLuc modulator 15µM
CC(C)(C)c1ccc(-c2nnc(SCC(=O)NC3CC3)o2)cc1	Rab9 promoter act inconclusive, NPC1 prom act inconclusive, FLuc modulator 4.3µM (no result: SMN2 splice up, Luc counter)
O=[N+]([O-])c1ccc(N/N=C\c2cccn2-c2ccccc2)nc1	none
CC(=NC1CCCCC1)c1ccccc1O	none (no result: Rab9 promoter act, NPC1 prom act, ELG1 genotoxic, FLuc modulator)
CC1CC1C(=O)Nc1nc(-c2ccccc2)cs1 (stereo not given)	Rab9 promoter act inconclusive, ELG1 genotoxic inconclusive, FLuc modulator 23.9µM
CC(C)SCCCOc1ccc(C(C)(C)C)cc1	FLuc modulator 19µM
CCN(CC)C(=O)c1sc(NC(=O)c2ccncc2)c(C(=O)OC)c1C	none
CCCCCCCCCCCCCCCCCCNC(=O)OCC(COP(=O)([O-])OCC[n+]1ccsc1)OC (stereo not given)	none (no result: ELG1 genotoxic, FLuc modulator)
O=c1oc2ccccc2cc1-c1nc(-c2cccs2)cs1	ELG1 genotoxic inconclusive, FLuc modulator inconclusive
COc1cc(NC(=O)c2cccs2)c(C(=O)OCC(=O)NC(=O)NC(C)(C)C)cc1OC	none
c1ccc(-c2cn3c(n2)SCC3)cc1	FLuc modulator inconclusive
